Screens: PubChem, The Scripps Research Institute Molecular Screening Center
M4 PAM: CHRM4 positive allosteric modulation | AID 624126 | CHO-K1 hM4/Gqi5, Fluo-8 calcium fluorescence, ACh EC20; 0% = ACh EC20, 100% = maximal ACh | hit rate 0.4% among 360,000 | activation, % at 3 µM;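 active = activation above its plate's cutoff, the mean activation of sample wells plus 3 SD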
Target sequence (P08173 whole entry, looked up): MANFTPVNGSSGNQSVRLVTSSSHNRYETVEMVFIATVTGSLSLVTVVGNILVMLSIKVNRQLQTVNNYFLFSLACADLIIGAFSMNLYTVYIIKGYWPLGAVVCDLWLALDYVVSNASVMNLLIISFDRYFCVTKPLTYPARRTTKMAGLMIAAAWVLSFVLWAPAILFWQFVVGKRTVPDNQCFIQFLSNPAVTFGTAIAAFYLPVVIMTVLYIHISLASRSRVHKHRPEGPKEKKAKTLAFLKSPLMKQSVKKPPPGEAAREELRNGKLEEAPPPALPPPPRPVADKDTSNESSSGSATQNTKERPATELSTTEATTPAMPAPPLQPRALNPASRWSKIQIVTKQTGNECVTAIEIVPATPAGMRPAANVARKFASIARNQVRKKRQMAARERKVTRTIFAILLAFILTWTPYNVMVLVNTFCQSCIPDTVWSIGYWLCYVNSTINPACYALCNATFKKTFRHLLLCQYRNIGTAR
M1 antag: blocks human M1 muscarinic receptor. P11229. CHO-K1 hM1, Fluo-8 calcium fluorescence, ACh EC80 antagonist. inhibition, % at 3 µM. hit rate 1.3% among 360,000. AID 588852;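 active = percent inhibition above its own plate's cutoff, namely the mean of that plate's compound wells plus 3 SD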;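 note: peak over basal fluorescence ratio during 140 s after agonist addition; 0% = ACh EC80 plus DMSO and 100% = DMSO alone without agonist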
M1 ag: human M1 muscarinic receptor agonism; hit rate 0.33% among 360,000; P11229; activation, % at 3 µM; AID 588814; CHO-K1 hM1, Fluo-8 calcium fluorescence, agonist mode; 0% DMSO, 100% acetylcholine EC100;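 active = activation above the run's mean compound activation plus 3 SD, cut at about 16% in these data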;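 note: peak over basal fluorescence ratio within a 140 s kinetic read after compound addition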
M4 antag: blocks acetylcholine activation of human M4 receptor. CHO-hM4 cells, ACh EC80, Fluo-8 calcium fluorescence. P08173. inhibition, % at 3 µM. hit rate 0.73% among 360,000;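 active = inhibition above its plate's cutoff, the mean inhibition of sample wells plus 3 SD, cut at about 27% in these data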;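 note: 0% = acetylcholine EC80 with DMSO and 100% = DMSO without agonist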
CHRM1 PAM: potentiates human M1 receptor response to acetylcholine; CHO-K1 hM1, Fluo-8 calcium fluorescence, ACh EC20; 0% = ACh EC20, 100% = maximal ACh; activation, % at 3 µM; hit rate 0.088% among 360,000; P11229; AID 588819; in the data active = activation above about 19%, passing the limit was not always enough
CHRM4 agonist: agonists of human muscarinic M4 receptor (CHRM4); CHO-K1 hM4/Gqi5, Fluo-8 calcium fluorescence; vehicle 0%, full acetylcholine response 100%; hit rate 0.14% among 360,000; P08173; activation, % at 3 µM;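 active = activation above the run mean over all test wells plus 3 SD, cut at about 32% in these data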;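 note: peak over basal fluorescence ratio per well then scaled between controls; 0% = DMSO wells and 100% = acetylcholine at EC100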
Active calls of the source: *. Rows were chosen to be rich in hits. Some 2.2% of all compounds tested hit in one or more screens of this group.

What do the screens show for `CCc1cccc(C)c1NC(=O)CSc1nc2ccccc2n1CC(=O)N(C)C`?
M4 PAM: 2.6; M1 antag: 0.5; M1 ag: -2.3; M4 antag: -2.3; CHRM1 PAM: 1.0; CHRM4 agonist: 0.1

How did CC(C)(O)C#Cc1ccc(CN2CCN(C3CCCCC3)C(CCO)C2)s1 (configuration not stated) do in these assays?
M4 PAM: -22.0; M1 antag: 18.3; M1 ag: -12.8; M4 antag: 26.6*; CHRM1 PAM: -28.2; CHRM4 agonist: 0.1

How did COC(=O)c1ccc(CN2CCCCC2)cc1 do in these assays?
M4 PAM: -13.4; M1 antag: 25.6; M1 ag: 27.4*; M4 antag: -9.2; CHRM1 PAM: -9.3; CHRM4 agonist: 1.9

How did Cc1cc(C)cc(NC(=O)c2ccc(CSc3nnnn3C)cc2)c1 do in these assays?
M4 PAM: -12.3; M1 antag: 27.9*; M1 ag: 1.8; M4 antag: 11.4; CHRM1 PAM: -8.0; CHRM4 agonist: 13.2

What do the screens show for `CCOC(=O)c1cc2c(nc1N)CC(C)(C)OC2`?
M4 PAM: -4.0; M1 antag: 6.2; M1 ag: -3.2; M4 antag: -5.0; CHRM1 PAM: -3.7; CHRM4 agonist: 0.0

Results for CCCC(=O)Nc1cc(C(=O)O)ccc1Sc1ccc(C)cc1 ?
M4 PAM: -3.7; M1 antag: -10.6; M1 ag: -5.7; M4 antag: 4.4; CHRM1 PAM: 9.9; CHRM4 agonist: 1.2

What do the screens show for `Nc1c(-c2ccccc2)c(CSc2nc3ccccc3[nH]2)nn1-c1ccc(C(=O)O)cc1`?
M4 PAM: 23.7*; M1 antag: -9.5; M1 ag: -2.4; M4 antag: -7.8; CHRM1 PAM: 9.0; CHRM4 agonist: 1.5

Results for COc1ccc(/C=C2\SC(=S)N(CC3CCCO3)C2=O)cc1 (configuration not stated) ?
M4 PAM: 9.2; M1 antag: -12.2; M1 ag: -0.3; M4 antag: 0.8; CHRM1 PAM: 6.4; CHRM4 agonist: -0.9

How did O=C1NC2(CCCCCC2)N=C1c1ccc(Br)cc1 do in these assays?
M4 PAM: 16.6; M1 antag: -7.8; M1 ag: -1.5; M4 antag: 35.1*; CHRM1 PAM: 10.2; CHRM4 agonist: -0.3

Results for O=c1[nH]c2cc3c(cc2cc1C(c1nnnn1Cc1ccccc1)N1CCCCCC1)OCCO3 (configuration not stated) ?
M4 PAM: 0.8; M1 antag: -0.4; M1 ag: -5.1; M4 antag: -4.8; CHRM1 PAM: 4.0; CHRM4 agonist: 2.4

Results for COc1ccc(Nc2nc(OC)nc(OC)n2)cc1 ?
M4 PAM: 0.0; M1 antag: -9.0; M1 ag: -6.9; M4 antag: 1.8; CHRM1 PAM: 7.0; CHRM4 agonist: 0.7

What do the screens show for `COc1ccc2ccccc2c1C=NN1CCCCC1`?
M4 PAM: -3.3; M1 antag: 9.4; M1 ag: 21.4*; M4 antag: -1.4; CHRM1 PAM: -8.5; CHRM4 agonist: -0.1

How did CC(C)NC(=O)C1CC(=O)N(C(C)c2ccccc2)C1 (configuration not stated) do in these assays?
M4 PAM: -0.9; M1 antag: -2.7; M1 ag: -5.9; M4 antag: 1.1; CHRM1 PAM: 5.8; CHRM4 agonist: 0.5

How did Cc1ccccc1NC(=O)CSc1nnnn1C do in these assays?
M4 PAM: 5.4; M1 antag: -8.0; M1 ag: -2.0; M4 antag: -4.0; CHRM1 PAM: 8.6; CHRM4 agonist: 0.1

Results for O=C(NC(=S)NNC(=O)c1ccccc1O)c1ccccc1 ?
M4 PAM: -1.7; M1 antag: 0.6; M1 ag: 23.6*; M4 antag: 5.5; CHRM1 PAM: -6.6; CHRM4 agonist: 5.6

Results for Cc1cccc(NC(=O)c2cccc(NS(=O)(=O)c3ccc(Cl)cc3)c2)c1 ?
M4 PAM: -4.2; M1 antag: 5.3; M1 ag: -3.8; M4 antag: -11.5; CHRM1 PAM: -4.5; CHRM4 agonist: 4.8

How did CC(C)Nc1nc(-c2ccccc2CO)c2sccc2n1 do in these assays?
M4 PAM: 2.4; M1 antag: -3.5; M1 ag: -7.2; M4 antag: -24.0; CHRM1 PAM: 2.9; CHRM4 agonist: 2.0

What do the screens show for `Cc1cc(C(C)(C)C)ccc1OCCOCCN1CCCC1`?
M4 PAM: -13.9; M1 antag: 32.7*; M1 ag: -9.2; M4 antag: 12.0; CHRM1 PAM: -24.7; CHRM4 agonist: 1.8

What do the screens show for `CC1CC(C)CN(S(=O)(=O)c2cccc3nsnc23)C1` (configuration not stated)?
M4 PAM: 20.7*; M1 antag: -9.6; M1 ag: -1.9; M4 antag: -9.7; CHRM1 PAM: 12.8; CHRM4 agonist: 0.1

Results for C=CCSc1nccc(-c2nn(-c3ccc(C)cc3)ccc2=O)n1 ?
M4 PAM: 13.5; M1 antag: -5.4; M1 ag: -4.6; M4 antag: -1.9; CHRM1 PAM: 2.2; CHRM4 agonist: 2.0

Results for N/C(=N\N=C\c1cccs1)SC1CC(=O)N(c2ccc(Br)cc2)C1=O (configuration not stated) ?
M4 PAM: -4.4; M1 antag: 5.4; M1 ag: 1.4; M4 antag: -0.3; CHRM1 PAM: 8.6; CHRM4 agonist: 1.8

What do the screens show for `CCN(CC)CCC(=O)N1c2ccccc2Sc2ccc(NC(=O)OC)cc21`?
M4 PAM: -5.3; M1 antag: 23.5; M1 ag: -8.8; M4 antag: -1.4; CHRM1 PAM: -25.6; CHRM4 agonist: 1.4

What do the screens show for `Cc1ccc(NC(=O)C2CCN(S(=O)(=O)c3ccc(N4CCCC4=O)cc3)CC2)cc1Cl`?
M4 PAM: -10.1; M1 antag: 47.2*; M1 ag: 2.1; M4 antag: 23.7; CHRM1 PAM: -14.8; CHRM4 agonist: 19.1

What do the screens show for `Cc1cnc(NC(=O)c2cncc(Br)c2)s1`?
M4 PAM: 20.3*; M1 antag: -10.5; M1 ag: -5.6; M4 antag: -4.9; CHRM1 PAM: 11.9; CHRM4 agonist: 1.3

How did CCOC(=O)c1sc(NC(=O)Nc2cccc(Cl)c2)cc1C do in these assays?
M4 PAM: -24.2; M1 antag: 42.9*; M1 ag: 3.3; M4 antag: 37.5*; CHRM1 PAM: -18.4; CHRM4 agonist: 17.0

How did CCCCNc1c(-c2cccc(-c3ccc(OC)cc3)c2)nc2cc(C)ccn12 do in these assays?
M4 PAM: -13.1; M1 antag: 61.7*; M1 ag: -8.0; M4 antag: 41.5*; CHRM1 PAM: -28.9; CHRM4 agonist: 15.2

How did COc1ccc(C2=NOC3(CC(=O)N(c4ccc(F)cc4)C3=O)C2)cc1 (configuration not stated) do in these assays?
M4 PAM: 34.7*; M1 antag: -7.3; M1 ag: -0.2; M4 antag: -17.9; CHRM1 PAM: 5.1; CHRM4 agonist: 1.5
